Screening data from PubChem BioAssay.
Shown are actives, neighbours in structure and some others; about 1.5% of the full set was active somewhere.
Rin1-Abl PPI inh = inhibitors of human Rin1-Abl protein interaction; P00519+Q13671; TR-FRET Rin1/Abl binding, biochemical; inhibition, % at 7.35 µM; 360,000 compounds, 0.4% hits; in the data active = inhibition above about 5%, passing the limit was not always enough
HGIII-sPLA2 inh = Inhibits HGIII-sPLA2 liposome hydrolysis, primary screen | 370,000 compounds, 0.56% hits | inhibition, % at 12.2 µM | Q9NZ20 | QFRET BODIPY PC-A2 liposome hydrolysis, fluorescence | AID 743126;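 active = inhibition above mean plus 3 SD of compounds lying within the high and low control bounds, cut at about 19% in these data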;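 note: 0% = median of test compound wells and 100% = no enzyme DMSO wells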
Target sequence (Q9NZ20 whole entry, looked up): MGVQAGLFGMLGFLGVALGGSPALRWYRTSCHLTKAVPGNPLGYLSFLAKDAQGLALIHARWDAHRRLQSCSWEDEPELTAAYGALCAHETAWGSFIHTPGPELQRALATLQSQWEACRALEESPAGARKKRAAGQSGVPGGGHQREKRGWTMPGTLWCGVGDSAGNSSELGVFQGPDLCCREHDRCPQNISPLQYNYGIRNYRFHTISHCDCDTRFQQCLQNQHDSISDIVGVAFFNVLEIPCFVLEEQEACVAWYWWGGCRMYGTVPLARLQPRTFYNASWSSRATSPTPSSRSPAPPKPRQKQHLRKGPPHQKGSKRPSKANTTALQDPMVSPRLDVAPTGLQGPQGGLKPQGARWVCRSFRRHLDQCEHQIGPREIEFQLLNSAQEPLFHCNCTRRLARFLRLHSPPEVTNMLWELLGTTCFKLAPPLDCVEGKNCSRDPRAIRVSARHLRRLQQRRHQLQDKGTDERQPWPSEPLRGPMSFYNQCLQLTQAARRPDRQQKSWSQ
AI-2 QS modul = modulates the Vibrio harveyi AI-2 quorum sensing system; activity change, % at 7.5 µM; 300,000 compounds, 0.4% hits; Vibrio harveyi JMH597 AI-2 luminescence/OD600 ratio, 9 h; hits give low values; strain lacks LuxN and CqsS sensors; 0 = neutral-control median; in the data active = activity change below about -75%, passing the limit was not always enough; inconclusive = no clear call, values can overlap the other calls;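 note: luminescence divided by OD600 gain over 9 h not by final OD600 alone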
ARNT TACC3 PPI = disrupts binding between human ARNT and TACC3; inhibition, % at 9.99 µM; 390,000 compounds, 0.66% hits; AlphaScreen His-ARNT PAS-B/GST-TACC3 binding, luminescence; TACC3 fragment carries E629A point mutation; AID 623870;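 active = mean inhibition of replicates at least 50% and at least half of replicates each reaching 50%; inconclusive = half or more replicates reach 50% but mean below 50%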;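 note: 0% = complete ARNT plus TACC3 wells and 100% = ARNT alone without TACC3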
JMH597 growth rt = retest: blocks Vibrio harveyi JMH597 growth. 750 compounds, 1% hits. shares compounds with AI-2 QS modul. growth inhibition, % at 7.5 µM. OD600 absorbance, 9 h; lacks LuxN and CqsS sensors;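 active = every replicate shows growth inhibition above 50%; inconclusive = at least half, but not all, replicates pass that cutoff; inactive = fewer than half of replicates pass it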
BB721 lum counter = retest counter-screen: luminescence loss in constitutive-on quorum sensing strain BB721; shares compounds with AI-2 QS modul; Vibrio harveyi BB721 luminescence, 9 h; inhibition, % at 7.5 µM; 750 compounds, 95% hits; AID 2727;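 active = inhibition above about 80% in every replicate, not just on average, limit read from the data; inconclusive = at least half of replicates past the limit, but not all; inactive = fewer than half of replicates past the limit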
BB721 growth rt = retest Vibrio harveyi BB721 growth inhibition; OD600 absorbance, 9 h; 750 compounds, 3% hits; shares compounds with AI-2 QS modul; growth inhibition, % at 7.5 µM;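 active = every replicate shows growth inhibition above 50%; inconclusive = at least half but not all replicates above 50% inhibition; inactive = under half of replicates above 50% inhibition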
AI-2 QS JMH597 = Vibrio harveyi AI-2 signaling luminescence modulation – JMH597 strain, confirmation | inhibition, % at 7.5 µM | shares compounds with AI-2 QS modul | Vibrio harveyi JMH597 AI-2 quorum sensing luminescence, 9 h; luxN and CqsS knockout, AI-2 only | 750 compounds, 97% hits;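 active = every replicate shows more than 75% inhibition of signal versus neutral control wells; inconclusive = half to three quarters of replicates exceed 75% inhibition; inactive = fewer than half of replicates exceed 75% inhibition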
* marks the source's active call; other numbers are inactive results.

COc1ccc(NC(=O)N(C)C[C@@H]2Oc3ncc(C#C[C@@H](C)O)cc3C(=O)N([C@@H](C)CO)C[C@H]2C)cc1 was read as ARNT TACC3 PPI -5.
`O=C(C[C@@H]1C=C[C@H](NC(=O)Nc2ccc(C(F)(F)F)cc2)[C@H](CO)O1)NCc1cc(F)cc(F)c1` gave ARNT TACC3 PPI 0.
Screening O=C(NCc1ccc(Cl)cc1)Nc1ccc(F)cc1 returned Rin1-Abl PPI inh -1, HGIII-sPLA2 inh -2, AI-2 QS modul inconclusive, ARNT TACC3 PPI -5, JMH597 growth rt -19, BB721 lum counter 96*, BB721 growth rt -8 and AI-2 QS JMH597 96*.
`O=C(CN1C(=O)S/C(=C\c2ccc(O)cc2)C1=O)c1ccccc1` gave Rin1-Abl PPI inh 2, HGIII-sPLA2 inh -14, AI-2 QS modul 8 and ARNT TACC3 PPI 8.
COc1ccccc1N1CCN(C(=O)c2cccc(N3C(=O)NC4CC3(C)Oc3c(OC)cccc34)c2)CC1 (stereo not drawn) was read as Rin1-Abl PPI inh -3, HGIII-sPLA2 inh -9, AI-2 QS modul -83*, ARNT TACC3 PPI -4, JMH597 growth rt -7, BB721 lum counter -5, BB721 growth rt -14 and AI-2 QS JMH597 6.
For COC(=O)C[C@@H]1CC[C@H]2[C@@H](COc3ccc(NC(=O)c4ccccc4F)cc3C(=O)N2C)O1 the results were ARNT TACC3 PPI -4.
`Cc1ccc(-c2cnc3c(c2)C(=O)N([C@H](C)CO)C[C@H](C)[C@H](CN(C)C(=O)c2ccc(F)cc2)O3)cc1` gave ARNT TACC3 PPI -4.
For NCCSC1CC(=O)N(c2ccc(Cl)c(Cl)c2)C1=O (stereo not drawn) the results were Rin1-Abl PPI inh 1, HGIII-sPLA2 inh -2, AI-2 QS modul -80*, ARNT TACC3 PPI 0, JMH597 growth rt 3, BB721 lum counter 90*, BB721 growth rt 34 and AI-2 QS JMH597 94*.
For O=C(COc1ccccc1)Nc1ccc(S(=O)(=O)NCc2ccco2)cc1 the results were Rin1-Abl PPI inh -1, HGIII-sPLA2 inh -14, AI-2 QS modul -97*, ARNT TACC3 PPI -10, JMH597 growth rt 13, BB721 lum counter 100*, BB721 growth rt -57 and AI-2 QS JMH597 100*.
O=C(CN1C(=O)c2ccccc2C1=O)Nc1ccc(-c2nc3ccccc3o2)cc1 was read as Rin1-Abl PPI inh -2, HGIII-sPLA2 inh 15, AI-2 QS modul -92*, ARNT TACC3 PPI -8, JMH597 growth rt -33, BB721 lum counter 87*, BB721 growth rt -38 and AI-2 QS JMH597 93*.
`COC(=O)c1cccc(NC(=O)CN2C(=O)c3ccccc3C2=O)c1` gave Rin1-Abl PPI inh -1, HGIII-sPLA2 inh 0, AI-2 QS modul -97*, ARNT TACC3 PPI 13, JMH597 growth rt 0, BB721 lum counter 100*, BB721 growth rt -5 and AI-2 QS JMH597 100*.
Screening COc1ccc(NC(=O)Nc2ccc3c(c2)CC(=O)N([C@H](C)CO)C[C@H](C)[C@H](CN(C)S(=O)(=O)c2c(C)noc2C)O3)cc1 returned ARNT TACC3 PPI 1.
For COCC(=O)N(C)C[C@H]1Oc2cc(C#CC(C)(C)O)ccc2S(=O)(=O)N([C@H](C)CO)C[C@H]1C the results were ARNT TACC3 PPI -5.
Clc1ccc(/C=N/NC(=Nc2ccccc2)c2ccccn2)c(Cl)c1 was read as Rin1-Abl PPI inh -1, HGIII-sPLA2 inh 4, AI-2 QS modul -1 and ARNT TACC3 PPI 38.
O=C1C=C(N2CCOCC2)c2ccccc2C1=O was read as Rin1-Abl PPI inh 2, HGIII-sPLA2 inh -2 and AI-2 QS modul 35.
Cc1ccc(NC(=O)CSc2nnc(CN3CCOCC3)n2C)cc1C was read as Rin1-Abl PPI inh 4, HGIII-sPLA2 inh 3, AI-2 QS modul 15 and ARNT TACC3 PPI 2.
`CCOC(=O)Oc1ccc2c(=O)c(Oc3cccc(C)c3)coc2c1` gave Rin1-Abl PPI inh -3, HGIII-sPLA2 inh -8, AI-2 QS modul -85*, ARNT TACC3 PPI -1, JMH597 growth rt 75*, BB721 lum counter 97*, BB721 growth rt inconclusive and AI-2 QS JMH597 97*.
`CCCn1c(SCc2nc(N)nc(N3CCCCC3)n2)nc2c1c(=O)n(C)c(=O)n2C` gave Rin1-Abl PPI inh -1, HGIII-sPLA2 inh -4, AI-2 QS modul 32 and ARNT TACC3 PPI -5.
Screening O=C(Nc1nnc(-c2ccccn2)o1)c1cccc(Br)c1 returned Rin1-Abl PPI inh -2, HGIII-sPLA2 inh 8, AI-2 QS modul 10 and ARNT TACC3 PPI 29.
Screening O=C(O)c1ccc(NCc2ccc(Br)cc2)cc1 returned Rin1-Abl PPI inh 0, HGIII-sPLA2 inh -7, AI-2 QS modul -96*, ARNT TACC3 PPI -5, JMH597 growth rt -8, BB721 lum counter 100*, BB721 growth rt 12 and AI-2 QS JMH597 100*.
Screening O=C(CCc1ccccc1)Nc1ccc(S(=O)(=O)Nc2nccs2)cc1 returned Rin1-Abl PPI inh 0, HGIII-sPLA2 inh -15, AI-2 QS modul -85*, ARNT TACC3 PPI 22, JMH597 growth rt 18, BB721 lum counter 89*, BB721 growth rt 8 and AI-2 QS JMH597 93*.
For Cc1cccc(Oc2cnn(C(C)(C)C)c(=O)c2Cl)c1 the results were Rin1-Abl PPI inh 2, HGIII-sPLA2 inh 0, AI-2 QS modul -92*, JMH597 growth rt 21, BB721 lum counter 96*, BB721 growth rt -19 and AI-2 QS JMH597 98*.
Screening O=C(Cc1ccccc1F)Nc1ccc(SC(F)F)cc1 returned Rin1-Abl PPI inh 5, HGIII-sPLA2 inh -3, AI-2 QS modul -83*, JMH597 growth rt 23, BB721 lum counter 94*, BB721 growth rt 26 and AI-2 QS JMH597 94*.
Screening O=c1oc2ccccc2cc1NCc1ccccc1O returned Rin1-Abl PPI inh -6, HGIII-sPLA2 inh -3, AI-2 QS modul -94*, JMH597 growth rt 14, BB721 lum counter 97*, BB721 growth rt 15 and AI-2 QS JMH597 98*.
C[C@@H]1CN([C@@H](C)CO)S(=O)(=O)c2ccc(C#Cc3cccnc3)cc2O[C@H]1CN(C)C(=O)CN(C)C was read as ARNT TACC3 PPI -4.
COC(=O)c1cccc(NC(=O)CN2CCOCC2)c1 was read as Rin1-Abl PPI inh 2, HGIII-sPLA2 inh 5, AI-2 QS modul 18 and ARNT TACC3 PPI -13.
For Cc1ccc(NC2CNC(=O)NC2=O)cc1C (stereo not drawn) the results were Rin1-Abl PPI inh 1, HGIII-sPLA2 inh 0 and ARNT TACC3 PPI -7.
For O=C(N/N=C/c1ccccc1F)C(=O)N1CCCCCC1 the results were Rin1-Abl PPI inh 0, HGIII-sPLA2 inh -1, AI-2 QS modul 19 and ARNT TACC3 PPI 2.
